# Results as given in the supplement of paper PMC7695840.
# Counter-ions that a name gives are not always drawn.
# Assays:
# [1] = test system: Staphylococcus aureus MW2 delta-mecA (mecA-); assay: normalized GFP fluorescence (growth of mecA- strain) (fraction of control range); higher = more growth of mecA- strain; settings: compound concentration: 150 uM; cefoxitin: subinhibitory; fluorescent label: GFP
# Procedure, shortened: (§1)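 Pre-induced S. aureus MW2 mecA+ (DsRed) and ΔmecA (GFP) cells were mixed 1:1 in LB with a daily-set subinhibitory cefoxitin dose. They were dispensed at 5 µL/well onto 150 μM compound (1.5% DMSO) in 1536-well plates, single replicate. Growth was 20 h at 37 °C, 90% humidity, unshaken, and DsRed (540/590) and GFP (485/520) were then read. Each channel was scaled per plate between the medians of the single-strain controls. Plates with high No Treatment ratios and rows with DsRed/GFP >10 were excluded.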
# [2] = test system: Staphylococcus aureus MW2 (mecA+); assay: normalized DsRed fluorescence (growth of mecA+ strain) (fraction of control range); higher = more growth of mecA+ strain; settings: compound concentration: 150 uM; cefoxitin: subinhibitory; fluorescent label: DsRed
# Procedure, shortened: as §1
Structure (SMILES),normalized GFP fluorescence [1],normalized DsRed fluorescence [2]
Nc1nc2c(ncn2COC(CO)CO)c(=O)[nH]1,0.466,0.948
CC(C)c1nc(N(C)S(C)(=O)=O)nc(-c2ccc(F)cc2)c1/C=C/[C@@H](O)C[C@@H](O)CC(=O)O,0.207,0.514
Cc1[nH]c(=O)c(C#N)cc1-c1ccncc1,0.476,0.797
O=C(NC[C@H]1CN(c2ccc(N3CCOCC3=O)cc2)C(=O)O1)c1ccc(Cl)s1 [Rivaroxaban (Xarelto)],0.0017,0.837
CC(CCc1ccccc1)NCC(O)c1ccc(O)c(C(N)=O)c1 (stereo not given),0.745,0.7
c1ccc(CC2=NCCN2)cc1,0.234,0.835
COc1cc(Nc2c(C#N)cnc3cc(OCCCN4CCN(C)CC4)c(OC)cc23)c(Cl)cc1Cl [Bosutinib (SKI-606)],-0.0247,0.727
O=C1O[C@H]([C@@H](O)CO)C(O)=C1O,0.78,0.485
CCCCCNC(=N)N/N=C/c1c[nH]c2ccc(OC)cc12,0.0155,0.587
CN1C(C(=O)Nc2ccccn2)=C(O)c2sccc2S1(=O)=O,0.0134,0.778
CC(=O)c1ccc(S(=O)(=O)NC(=O)NC2CCCCC2)cc1,0.35,0.729
CO[C@@]1(NC(=O)CSCC#N)C(=O)N2C(C(=O)O)=C(CSc3nnnn3C)CS[C@@H]21,0.268,0.711
CN(C)CCCN1c2ccccc2Sc2ccccc21,-0.00898,1.06
CCC(NC(C)C)C(O)c1ccc(O)c(O)c1 (stereo not given),0.38,0.581
CC(C)Cc1ccc([C@H](C)C(=O)O)cc1,0.21,0.388
O=P(O)(O)C(O)(Cc1cccnc1)P(=O)(O)O [Risedronic acid (Actonel)],0.68,0.671
CC1(C)O[C@@H]2C[C@H]3[C@@H]4C[C@H](F)C5=CC(=O)C=C[C@]5(C)[C@@]4(F)[C@@H](O)C[C@]3(C)[C@]2(C(=O)CO)O1,0.372,0.706
COc1cc(CNC(=O)CCCC/C=C/C(C)C)ccc1O,0.0346,0.539
CC(NCCc1ccc(O)cc1)C(O)c1ccc(O)cc1 (stereo not given),0.828,0.736
O=C(O)COCCN1CCN([C@H](c2ccccc2)c2ccc(Cl)cc2)CC1,0.222,0.775

Structure (SMILES),normalized GFP fluorescence [1],normalized DsRed fluorescence [2]
NC(=O)c1cc[n+](CC2=C(C(=O)O)N3C(=O)[C@@H](NC(=O)[C@@H](c4ccccc4)S(=O)(=O)[O-])[C@H]3SC2)cc1,0.172,1.03
CN(CCOc1ccc(CC2SC(=O)NC2=O)cc1)c1ccccn1 (stereo not given),0.341,0.876
CNCCCN1c2ccccc2CCc2ccccc21,0.0357,1.99
CC(CN(C)C)CN1c2ccccc2CCc2ccccc21 (stereo not given),0.0825,1.55
CN1CCN(C(c2ccccc2)c2ccccc2)CC1,0.231,1.32
Cc1nc(-c2ccc(OCC(C)C)c(C#N)c2)sc1C(=O)O [Febuxostat (Uloric)],0.0973,0.396
Oc1ccc(C2CNCCc3c2cc(O)c(O)c3Cl)cc1 (stereo not given),0.582,0.979
CCn1cc(C(=O)O)c(=O)c2cc(F)c(N3CCNCC3)nc21 [Enoxacin (Penetrex)],0.206,0.928
N[C@H](C(=O)O)[C@H](O)c1ccc(O)c(O)c1 [Droxidopa (L-DOPS)],-0.00088,1.79
Nc1ccc(S(=O)(=O)Nc2ncccn2)cc1,0.475,0.718
CNNCc1ccc(C(=O)NC(C)C)cc1,0.425,0.606
CC(=O)CCCCn1c(=O)c2c(ncn2C)n(C)c1=O,0.276,0.952
C#C[C@]1(O)CC[C@H]2[C@@H]3CCC4=Cc5oncc5C[C@]4(C)[C@H]3CC[C@@]21C,0.414,0.779
COc1cc(N)c(Cl)cc1C(=O)NC1CCN(CCCOc2ccc(F)cc2)CC1OC (stereo not given),0.458,0.643
C[N+](C)(C)CCOP(=O)(O)OP(=O)([O-])OC[C@H]1O[C@@H](n2ccc(N)nc2=O)[C@H](O)[C@@H]1O,0.342,0.78
C[C@H](NCc1ccc(OCc2cccc(F)c2)cc1)C(N)=O,0.957,0.675
CNCC[C@@H](Oc1ccccc1C)c1ccccc1,0.319,0.638
C[N+](C)(C)C[C@H](O)CC(=O)[O-],0.791,0.508
Cc1cc(C(C)(C)C)c(O)c(C)c1CC1=NCCN1 [Oxymetazoline hydrochloride],0.135,1.28
CCCCOc1cc(C(=O)NCCN(CC)CC)c2ccccc2n1 [Dibucaine (Cinchocaine) HCl],0.265,0.835
